HSF1 inhib – HSF1 inhibitors in luciferase reporter cells, primary screen, cell-based, NIH3T3, luminescence; NIH3T3-HGL HSE-luciferase, MG132-induced, luminescence 8 h; stronger effect = lower value; activity change, negative = inhibition, % at 7.5 µM (by protocol); 0.77% of 300,000 active;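 active = more than half of replicate wells show activity change below -50%, luminescence cut by over half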;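 note: luciferase reports HSF-1 transcriptional activity via heat shock element; 0% = median of DMSO wells and -100% = zero luminescence signal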
HSP90 inh – HSP90 inhibitors, primary screen, cell lysate, luminescence; inhibition, % at 5.6 µM; Rabbit reticulocyte lysate, luciferase refolding luminescence, 3 h; Heat shock protein HSP 90 (rabbit reticulocyte lysate; luciferase refolding); 0.91% of 290,000 active;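 active = inhibition above the screen-wide mean plus 3 SD, computed separately per campaign, cut at about 16% in these data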;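 note: 0% = DMSO wells and 100% = 60 µM geldanamycin wells; inhibitors lower the luminescence because luciferase stays unfolded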
PPC-1+TRAIL kill – compounds killing PPC-1 cancer cells with TRAIL present, primary screen, TRAIL potentiator project, ATPLite luminescence, uHTS; AID 1443, 2008; PPC-1 cells + TRAIL, ATPLite viability luminescence; 0.41% of 220,000 active; cell killing (% activity), % at 4 µM or 5 µM;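 active = cell killing above 50% in the first pass at 4 µM, then a duplicate retest at 5 µM averaging 50% or more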;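 note: plate controls were cells with TRAIL plus DMSO for no effect and medium-only wells lacking cells for full effect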
C8 TRAIL sens – viability loss with TRAIL in NB7+C8 cells, primary screen, TRAIL sensitizer project, cell-based, ATPlite luminescence; inhibition (viability loss, TRAIL sensitization), % at 10 µM; 1% of 360,000 active;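 active = compounds causing at least 50% loss of cell viability in the single-dose screen, relative to plate controls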
STAT1 blocker – STAT1 signaling inhibitors, primary screen, cell-based, HTS, luciferase reporter; NIH 3T3 STAT1-luciferase reporter, IFN-gamma, luminescence; inhibition, % at 5.5 µM; 0.35% of 200,000 active;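 active = inhibition above a set limit, the mean inhibition across all tested compounds plus 3 SD, cut at about 34% in these data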;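 note: 0% = IFN-gamma with DMSO and 100% = IFN-gamma with 300 µM nifuroxazide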
STAT3 blocker – IL-6 driven STAT3 reporter inhibitors, primary screen, U3A cells, luciferase, luminescence, MLSCN library. inhibition, % at 5.5 µM. 0.89% of 190,000 active. AID 862, 2007. IL-6 STAT3-luciferase reporter; host cell line lacks STAT1;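 active = inhibition above the mean inhibition across all screened compounds plus 3 SD, cut at about 44% in these data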;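 note: 0% = DMSO only wells and 100% = 100 µM nifuroxazide control wells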
An asterisk follows results filed as active. The list is not random: actives were taken first. Their share in the collection is about 2.4%.

What do the screens show for `O=C1NC2C(=CC(O)C(O)C2O)c2cc3c(c(O)c21)OCO3` (stereo not drawn)?
C8 TRAIL sens: 77.2*

Results for CCOc1cccc(=NC2CCCCC2)c2c(C)n(C)c(C)c12 ?
HSF1 inhib: 19.4; HSP90 inh: -2.9; PPC-1+TRAIL kill: 15.6; C8 TRAIL sens: 9.8

Results for NP(=O)(Nc1ccccc1)Nc1ccccc1 ?
C8 TRAIL sens: -0.7

Results for CCN(CC)C(=O)c1ccc(NC(=O)C2=C(C)OCCS2)cc1 ?
HSF1 inhib: -7.0; HSP90 inh: -0.7; C8 TRAIL sens: 7.3

Results for CC(=O)OCC12CC(OC(=O)CC(C)C)C(C)=CC1OC1C(O)C(OC(C)=O)C2(C)C12CO2 (stereo not drawn) ?
C8 TRAIL sens: 56.5*

How did CCOC(=O)[C@]12Cc3cc(Cl)ccc3[C@H]1N(Cc1ccccc1)C(=O)c1cc(OC)ccc12 do in these assays?
C8 TRAIL sens: 88.6*

What do the screens show for `COCCNC(=O)c1c(N)n(Cc2ccco2)c2nc3ccccc3nc12`?
HSF1 inhib: 45.7; HSP90 inh: 2.3; PPC-1+TRAIL kill: -4.4; C8 TRAIL sens: 7.0; STAT1 blocker: 2.8; STAT3 blocker: 3.7

How did COC1CCC(OC2CC(C3(C)CCC4(CC(O)C(C)C(C(C)/C=C(\C)C(=O)C(C)CC(C)C(=O)O)O4)O3)OC3(OC(C4OC(O)(CO)C(C)CC4C)CC3C)C2C)OC1C (stereo not drawn) do in these assays?
C8 TRAIL sens: 81.4*

How did COC(=O)C1=C(c2cccc(C#N)c2)C[C@@H]2CC[C@H]1N2C(=O)NCc1cccc2ccccc12 do in these assays?
C8 TRAIL sens: 5.0

Results for CCCC(=O)N(C)C1=Nc2ccc(Cl)cc2C(c2ccccc2)=[N+]([O-])C1 ?
HSF1 inhib: -3.0; HSP90 inh: -1.5; PPC-1+TRAIL kill: -2.4; C8 TRAIL sens: 4.9

Results for N#CC1c2ccccc2-n2nncc2CN1Cc1cc(Cl)cc(Cl)c1 (stereo not drawn) ?
C8 TRAIL sens: 75.9*

What do the screens show for `CC(=O)O[C@@H]1CC[C@]2(C)C3CC[C@@]4(C)C(C[C@@H](O)[C@@H]4O)C3[C@@H](OC(C)=O)C[C@H]2C1` (stereo partly drawn)?
C8 TRAIL sens: -1.9

What do the screens show for `CC1OC(OC2C=C3CCC4C(CCC5(C)C(c6ccc(=O)oc6)CCC45O)C3(C)CC2)C(O)C(OC2OC(CO)C(O)C(O)C2O)C1O` (stereo not drawn)?
C8 TRAIL sens: 74.5*

What do the screens show for `Cc1cccc(CCNCc2cc3cccc(C)c3[nH]c2=O)c1`?
HSF1 inhib: -3.8; HSP90 inh: -0.4; C8 TRAIL sens: 1.2

What do the screens show for `Cc1cccc(NP2(=O)NCCCN2)c1`?
C8 TRAIL sens: -9.2

What do the screens show for `O=C1CNC(c2ccccc2Cl)c2cc(Br)ccc2N1` (stereo not drawn)?
HSF1 inhib: 13.7; HSP90 inh: -1.4; C8 TRAIL sens: -0.7

Results for CCOC(=O)[C@]12Cc3cc(Cl)ccc3[C@H]1N(CC(=O)OC)C(=O)c1ccccc12 ?
C8 TRAIL sens: 58.1*

What do the screens show for `CCOC(=O)[C@]12Cc3cc4ccccc4cc3[C@H]1N(Cc1ccccc1)C(=O)c1cc(OC)ccc12`?
C8 TRAIL sens: 64.2*

What do the screens show for `CC(=O)OC1CC2(O)C3CCC4CC(O)CCC4(C)C3CCC2(C)C1C1=CC(=O)OC1` (stereo not drawn)?
C8 TRAIL sens: 66.4*

Results for O=C(CN1CC(c2ccccc2)CC1=O)NCc1ccc(F)cc1 (stereo not drawn) ?
HSF1 inhib: -66.3*; HSP90 inh: 3.6; PPC-1+TRAIL kill: -19.2; C8 TRAIL sens: -6.6; STAT1 blocker: 4.3; STAT3 blocker: 7.7

How did CCCCCN1C(=O)c2cc(OC)ccc2[C@@]2(C(=O)OCC)Cc3cc(Cl)ccc3[C@@H]12 do in these assays?
C8 TRAIL sens: 84.7*

What do the screens show for `Cn1c(NN=O)nc2ccccc21`?
HSF1 inhib: -35.5; HSP90 inh: -1.5; PPC-1+TRAIL kill: 38.8; C8 TRAIL sens: 57.0*; STAT1 blocker: -11.1; STAT3 blocker: -1.9

Results for Cc1nn(C2CCOC(C)(C)C2)c2c1C(c1ccc3c(c1)OCO3)SCC(=O)N2 (stereo not drawn) ?
HSF1 inhib: -1.1; HSP90 inh: 1.6; PPC-1+TRAIL kill: 6.3; C8 TRAIL sens: 2.9; STAT1 blocker: 4.7; STAT3 blocker: -0.2

How did CC1=C(O)C(=O)C=C2C1=CC=C1C2(C)CCC2(C)C3CC(C)(C(=O)O)CCC3(C)CCC12C (stereo not drawn) do in these assays?
C8 TRAIL sens: 88.9*

How did Oc1ccccc1C1NCc2ccccc2-n2cccc21 (stereo not drawn) do in these assays?
HSF1 inhib: -1.7; HSP90 inh: -4.5; C8 TRAIL sens: -8.7

Results for CCC(=O)OC(Cc1ccccc1)(c1ccccc1)[C@H](C)CN(C)C (stereo partly drawn) ?
C8 TRAIL sens: 0.0

How did CCOC(=O)[C@]12Cc3cc(OC)ccc3[C@H]1N(CCC(=O)OC)C(=O)c1cc(OC)ccc12 do in these assays?
C8 TRAIL sens: 4.3

What do the screens show for `CC1CC(C)CC(C)C(O)C(C#N)=CC=CCC(C2CCCC2C(=O)O)OC(=O)CC(O)C(C)C1` (stereo not drawn)?
C8 TRAIL sens: 65.8*

Results for COC(=O)C1=C(c2ccc(F)cc2F)C[C@@H]2CC[C@H]1N2C(=O)N1CCC(O)(c2ccc(Cl)cc2)CC1 ?
C8 TRAIL sens: 0.4

How did CCOC(=O)[C@]12Cc3cc(Cl)ccc3[C@H]1N(C(C)C)C(=O)c1ccccc12 do in these assays?
C8 TRAIL sens: 71.5*

How did COc1ccc(OC)c(N2C(=O)NC(=O)/C(=C\c3ccc([N+](=O)[O-])s3)C2=O)c1 do in these assays?
HSF1 inhib: -62.8*; HSP90 inh: 3.2; PPC-1+TRAIL kill: 8.7; C8 TRAIL sens: -0.5; STAT1 blocker: 6.8; STAT3 blocker: -3.3

What do the screens show for `O=[N+]([O-])c1ccc(N2CCOCC2)c2c1no[n+]2[O-]`?
C8 TRAIL sens: 93.6*

How did Cc1ccc2cc(CNCCc3ccccc3C)c(=O)[nH]c2c1 do in these assays?
HSF1 inhib: -4.8; HSP90 inh: 0.5; C8 TRAIL sens: -9.3

Results for O=c1[nH]c2ccccc2n1C1CCN(C(c2cccc3ccccc23)c2nnnn2Cc2ccccc2)CC1 (stereo not drawn) ?
C8 TRAIL sens: 33.9

Assay outcomes from PubChem BioAssay.
